Results on 99 compounds are retold here after PubChem BioAssay AID686970 (National Center for Advancing Translational Sciences (NCATS), 2013).

The campaign covered roughly 360,000 compounds. About 6,000 (1.7%) were called active. Another 8% or so got no clear call; they are omitted. Shown is part of a subset that was picked to be rich in actives. Entries that show only a call come without a potency. A number with no mark means an inactive call. Calls come from the whole dose curve; as a rule, active = well fitted cell-killing curve with a large enough effect; inconclusive = small, poorly fitted or top-dose-only effect, or effect the other way; inactive = flat fitted curve, though single readings scatter.
Potency is the fitted concentration of half-maximal effect.

A short description of this assay: qHTS for induction of synthetic lethality in tumor cells producing 2HG: qHTS for the HT-1080-NT fibrosarcoma cell line.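 Note: NT is the 2HG producing partner of a matched IDH1 knockdown line; nearly all actives have a fitted effect of over 55% in size.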 To be noted: HT-1080-NT fibrosarcoma viability, CellTiter-Glo ATP luminescence, 48 h; series mostly up to 46.1 µM. An outline of the steps:
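Compounds were tested in concentration-response format on HT-1080-NT cells for 48 hours at 37 degrees C. Cell viability came from CellTiter-Glo luminescence; curves were classified by r2, response magnitude and activity.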
A general note: In qHTS, concentration-response curves come from the screen itself.
As for `O=C(COc1cccc(Cl)c1)NCc1ccccc1`, the Potency result is “inactive”.

Regarding `N#CCSc1ccccc1NC(=O)CN1C(=O)NC(CCc2ccccc2)C1=O` (centres undefined), the Potency result is “inactive”.

As for `COCCNC(=O)c1ccc(Cn2c(SCC(=O)NCC3CCCO3)nc3ccc(Br)cc3c2=O)cc1` (centres undefined), the Potency entry was “inactive”.

Take `CN1CCN(CCCCOc2cccc3ccccc23)CC1`: the Potency result was “inactive”.

Consider `CN1OC[C@@H]2CN(C(=O)c3ccc(-c4ccccc4)cc3)[C@H](c3ccc(-c4cccc(F)c4)cc3)C[C@@H]21`, for which the Potency result is “inactive”.

With `Cc1cccc(C)c1NC(=O)C(c1cccc(F)c1)N1CCN(C)CC1` (centres undefined), the Potency entry was “inactive”.

On to `CN(/N=C/c1ccccc1)C(=S)c1ccccc1`, for which the Potency result was “inactive”.

For the compound `CN(C)S(=O)(=O)Oc1ccccc1C(=O)Nc1ccccc1Cl`, the Potency entry is “inactive”.

Take `O=C(COC(=O)c1cncc(Br)c1)Nc1ccc(S(=O)(=O)N2CCOCC2)cc1`: the Potency result is “inactive”.

As to `CCOC(=O)C1(C)CCCN(C(=O)c2cccc(Cl)c2)C1` (centres undefined), the Potency entry is “inactive”.

Regarding `CCC(=O)NCc1cc(-c2nn(C)c(=O)c3ccccc23)ccc1OC`, the Potency result is “inactive”.

For the compound `COc1ccc(-c2cc(NC=O)c3ncc(-c4cccc(C(=O)N(C)C)c4)n3c2)c(OC)c1`, the Potency entry is “inactive”.

For `Nc1nc(Nc2ccccc2F)nc(NC2CCCCC2)c1[N+](=O)[O-]`, the Potency was 16.4 µM (active).

`OC[C@@H]1CN(C2CCCC2)C[C@H](n2cnc3c(NC4CCC4)ncnc32)O1`: the Potency result was “inactive”.

Take `CCCNC(=O)C1(C)CCCN(Cc2cccc(C(F)(F)F)c2)C1` (centres undefined): the Potency entry is “inactive”.

Take `CC1(Oc2ccccc2-c2ccno2)CCN(Cc2ccc(-c3ccccc3)o2)C1` (centres undefined): the Potency entry was “inactive”.

As to `CCN(/N=C/c1ccccc1)c1cc(=O)n(C)c(=O)[nH]1`, the Potency result was “inactive”.

As for `COc1ccc(-c2c(C)cc3oc(=O)cc(-c4ccccc4)c3c2C)cc1F`, the Potency entry is “inactive”.

As for `CC1=C(C(=O)N(C(C)C)C(C)C)CC(CC(=O)NCC2CCCCC2)C(=O)N1Cc1ccccc1` (centres undefined), the Potency entry was “inactive”.

Regarding `CCCCNC(=O)CSc1nc2n[nH]c(C)c2c(=N)n1-c1cccc(Cl)c1C`, the activity, negative = less viability is 1.53% [at 9.24 µM].

As for `CCOC(=O)[C@]12CCC=C1N(Cc1ccco1)C(=O)[C@H](CC(=O)N1CCSCC1)C2`, the Potency entry was “inactive”.

As for `COc1ccc(S(=O)(=O)/N=C2\C=C(NS(=O)(=O)c3ccccc3)C(=O)c3ccccc32)cc1`, the Potency was 18.4 µM (active).

Regarding `Nc1nnc(SCC(=O)Nc2ccc3nc(SCC(=O)Nc4ccccc4)sc3c2)s1`, the Potency entry is “inactive”.

As to `CCOC(=O)C1CCCN(C(=O)c2cc(-c3cccs3)oc2C)CC1` (centres undefined), the Potency result was “inactive”.

For `NCCCCC(C(=O)O)N(C(=O)OCc1ccccc1)C(=O)OCc1ccccc1` (centres undefined), the Potency entry is “inactive”.

Consider `O=C(NC(=O)c1ccccc1)Nc1ccccc1O`, for which the Potency entry is “inactive”.

Turning to `CCOc1cccc(-n2nnnc2-c2ccc(OC)cc2)c1`, the Potency is 5.8 µM (active).

For the compound `CN(C)CCOc1ccc(Cl)cc1C(C)(C)C`, the Potency result is “inactive”.

As for `COc1ccc(-c2nc3cnccn3c2NC2CCCCC2)cc1-c1cccc(Cl)c1`, the Potency is 18.4 µM (active).

Consider `Fc1cccc(Cc2c(-c3cccc(Cl)c3)nc3ccc(Br)cn23)c1`, for which the Potency result was “inactive”.

For `Brc1ccc2nc(N3CCCC3)sc2c1`, the Potency result is “inactive”.

`COc1cc(C=NC2CCCCC2)ccc1O`: the Potency entry was “inactive”.

Take `O=c1cc(-c2ccccc2)[nH]c2cc(F)ccc12`: the Potency is 2.59 µM (active).

Regarding `CC1(C(=O)O)CCCN(C(=O)/C=C/c2ccccc2)C1` (centres undefined), the Potency result was “inactive”.

In the case of `COC(=O)[C@]12CCCCC=C1N(Cc1ccco1)C(=O)[C@H](CC(=O)NCC1CCCCC1)C2`, the Potency result was “inactive”.

In the case of `COc1cc(NC(=O)c2cncc(-c3ccc(C#N)cc3)c2)cc(C(=O)Nc2cccc(C(F)(F)F)c2)c1`, the Potency result is “inactive”.

For `O=C(NCCc1ccccc1)C1CCN(S(=O)(=O)c2ccc(Br)s2)CC1`, the Potency entry is “inactive”.

Consider `COc1ccccc1N1CCN(C(=O)c2ccc(Cl)c(S(=O)(=O)N3CCCC3)c2)CC1`, for which the Potency result is “inactive”.

For the compound `COc1ccc(NC(=O)CSc2nnnn2-c2cccc(OC)c2)cc1`, the Potency result is “inactive”.

With `CC(=O)c1ccc(Nc2nc(C(N)c3ccccc3Cl)cs2)cc1` (centres undefined), the Potency result was “inactive”.

Consider `NC(=O)CSc1nnc(-c2cccc(S(=O)(=O)N3CCOCC3)c2)o1`, for which the Potency entry was “inactive”.

`Cc1nc(C(F)(F)F)ccc1C(=O)N1CCC1(C)C(=O)NS(=O)(=O)c1ccc(F)cc1F` (centres undefined): the Potency result is “inactive”.

With `O=C(Nc1ccc(Cl)cn1)c1ccccc1-c1ccccc1`, the Potency result is “inactive”.

Regarding `CCCCn1nnnc1C(c1cc2ccccc2o1)N(C)Cc1ccc(Cl)c(Cl)c1` (centres undefined), the Potency entry was “inactive”.

For the compound `C=C1C(=O)OC2C1CCC(C)=CCCC1(C)OC21` (centres undefined), the Potency is 16.4 µM (active).

For `Cc1cc(C)n2c(NCc3ccccc3)c(CC(C)C)nc2n1`, the Potency result is “inactive”.

For the compound `CCCCC(=O)NC(c1ccc(OC)c(OC)c1)c1ccc2cccnc2c1O` (centres undefined), the Potency was 14.6 µM (active).

For `O=C(NN=Cc1ccccc1)c1ccccc1`, the Potency result was “inactive”.

Consider `N#CCCN(C(=O)Nc1ccc(Cl)c(Cl)c1)C1CCCCC1`, for which the Potency result is “inactive”.

In the case of `O=C(Nc1cc(Br)ccc1F)c1nc[nH]c1C(=O)NCc1ccccc1`, the Potency entry is “inactive”.

In the case of `CN(C)CCN(C(=O)CN1C(=O)c2ccccc2C1=O)c1nc2cc3c(cc2s1)OCCO3`, the Potency entry is “inactive”.

Regarding `CCN(CC(=O)Nc1ccc(NC(C)=O)cc1)C(=O)C1CC(=O)N(c2ccc3c(c2)OCCO3)C1` (centres undefined), the Potency result is “inactive”.

Consider `CC(C)(C)Cc1c(C2CCCCC2)nc2ccc(Br)cn12`, for which the Potency entry is “inactive”.

As for `COc1ccc(C2NC(=O)c3ccccc3N2)cc1` (centres undefined), the Potency result is “inactive”.

As to `COc1ccc(CN2C[C@H]3CON(C)[C@H]3C[C@H]2c2ccc(-c3cccc(F)c3)cc2)cc1`, the Potency entry was “inactive”.

Regarding `CN(C)CCCN(C(=O)c1ccc(S(=O)(=O)N2CCCCCC2)cc1)c1nc2ccc(Br)cc2s1`, the Potency is 18.4 µM (active).

Take `Cc1ccc(C)c(S(=O)(=O)N2CCN(c3ncnc4sccc34)CC2)c1`: the Potency was 5.8 µM (active).

Regarding `Cc1ccccc1OCCOc1ccc([N+](=O)[O-])cc1/C=N/n1cnnc1`, the Potency was 2.31 µM (active).

Regarding `Cc1cc(Cl)ccc1-c1nc(NCCN(C)C)nc2ccsc12`, the Potency was 20.6 µM (active).

Consider `CC1(C)OC(=O)C2=C(C[C@@H](C3CCCCC3)O[C@@H]2c2ccc(Cl)cc2)O1`, for which the Potency entry is “inactive”.

As to `CC(C)CN1CCC1(C)C(=O)Nc1ccc(OC(F)F)cc1` (centres undefined), the Potency entry was “inactive”.

As for `CCOCCCn1c(NN)nc2ccccc2c1=O`, the Potency entry was “inactive”.

For the compound `CCOc1ccc(C2C(C(=O)NC)=C(C)Nc3nc4ccccc4n32)cc1OC` (centres undefined), the Potency entry is “inactive”.

With `Cn1cccc1/C=N/NC(=O)c1ccc(OC(F)(F)C(F)F)cc1`, the Potency result is “inactive”.

Turning to `O=C(c1cc2cc(F)ccc2[nH]1)N1CCN(c2ccc(F)cc2)CC1`, the Potency entry was “inactive”.

In the case of `CCc1nnc(NC(=O)c2ccc(S(=O)(=O)NC3CCCCC3)cc2)s1`, the Potency was 6.31 µM (active).

As to `Cc1ccc(C(=O)N2CCCc3ccccc32)c(Cl)c1`, the Potency entry is “inactive”.

As for `O=C(c1ccc(C(F)(F)F)cc1)N1CCC(=O)N([C@H](COCc2ccccc2)Cc2ccccc2)CC1`, the Potency result was “inactive”.

For the compound `CC(CN1CCOCC1)OC(=O)c1ccc(Cl)cc1Cl` (centres undefined), the Potency result was “inactive”.

Consider `CC1(C(=O)Nc2cccc3c2CCCC3)CCN1C(=O)CCc1ccc(Cl)cc1Cl` (centres undefined), for which the Potency result is “inactive”.

In the case of `Cc1cc([N+](=O)[O-])ccc1NS(=O)(=O)c1ccccc1`, the Potency entry is “inactive”.

Consider `CCN(CC)C(=O)C1=C(C)N(Cc2ccccc2)C(=O)C(CC(=O)NC(c2ccccc2)c2ccccc2)C1` (centres undefined), for which the Potency result is “inactive”.

`COC(=O)[C@@]12C[C@@H](CC(=O)N3CCCCC3)C(=O)N(Cc3ccc4c(c3)OCO4)C1=CCC(C)(C)C2`: the Potency entry was “inactive”.

`O=C(Nc1nnc(SCc2c(Cl)cccc2Cl)s1)c1cccc([N+](=O)[O-])c1`: the Potency entry was “inactive”.

In the case of `CCCCc1nnc(NC(=O)CS(=O)(=O)Cc2ccccc2)s1`, the Potency entry is “inactive”.

For the compound `CC(C)C[C@@H]1COc2cc(N3CCC[C@@H]3CO)ccc2S(=O)(=O)N1`, the Potency result was “inactive”.

`Cc1cc2nc(-c3ccco3)c(Cc3cccc(F)c3)n2c(C)c1Br`: the Potency was 20.6 µM (active).

`CCCN1CCn2c3c(c4cc(Br)ccc42)CCCC31` (centres undefined): the Potency result was “inactive”.

Regarding `COc1cc2c(cc1OC)CN(C(=O)c1cc(=O)c3ccccc3o1)CC2`, the Potency is 5.8 µM (active).

Turning to `COc1cccc(CN(C)CC(O)COC(c2ccccc2)c2ccccc2C)c1` (centres undefined), the Potency is 23.1 µM (active).

With `NC(=O)Cn1cc(/C=N\NS(=O)(=O)c2ccccc2)c2ccccc21`, the Potency result was “inactive”.

As to `CC1(C(=O)NS(=O)(=O)c2cccc(F)c2)CCN1C(=O)Cc1cc(F)ccc1F` (centres undefined), the Potency entry is “inactive”.

Consider `CCOC(=O)C1=C(c2ccc(OC)cc2)C(=O)c2ccccc2C1=O`, for which the Potency is 5.8 µM (active).

For the compound `O=C(CCCN1CCc2[nH]c3ccc(F)cc3c2C1)c1ccc(F)cc1`, the Potency was 18.4 µM (active).

On to `Cc1c(C(=O)NCc2ccc(C#N)cc2)sc(=O)n1Cc1ccc(C(=O)N(C)C)cc1`, for which the Potency entry was “inactive”.

On to `Cc1cc(Br)ccc1NC(=O)CCCOc1cc(=O)n(C)c2ccccc12`, for which the Potency result was “inactive”.

Turning to `COC(=O)Cc1ccc(OC2(C)CCN(Cc3ccc4c(c3)OCCO4)C2)cc1` (centres undefined), the Potency result is “inactive”.

Take `O=C(Cn1c(-c2cscn2)nc2ccccc21)Nc1ccc(Cl)cc1`: the Potency entry is “inactive”.

For `Cc1cc(Nc2ccc(C)c(C)c2)n2ncnc2n1`, the Potency entry was “inactive”.

Consider `COc1cccc(CNc2nc(NCc3ccccc3OC)nc3ccsc23)c1`, for which the Potency was 23.1 µM (active).

Take `COC(=O)CC1=NN(c2ccccc2)C(=O)C1`: the Potency result was “inactive”.

On to `COC(=O)N(NC(=O)C(O)(C(C)C)C(C)C)c1ccccc1`, for which the Potency entry was “inactive”.

Turning to `COc1ccc2c(c1)c(=Cc1ccc(N(C)C)cc1)c1cc(-c3ccccc3)[n+](C)n12`, the Potency is 13 µM (active).

`COc1ccc(NC(=O)N(C)C[C@@H]2OCc3cn(nn3)CCCC(=O)N([C@H](C)CO)C[C@H]2C)c(OC)c1`: the Potency result is “inactive”.

On to `COC(=O)C[C@H]1C=C[C@H](NC(=O)c2ccc(F)cc2)[C@@H](CO)O1`, for which the Potency entry is “inactive”.

On to `Cc1cc(NC(=O)CCN2CCN(Cc3ccccc3)CC2)ccc1Br`, for which the Potency was 20.6 µM (active).

Regarding `CCS(=O)(=O)Nc1ccc(C2=NN(C(C)=O)C(c3cccs3)C2)cc1` (centres undefined), the Potency was 23.1 µM (active).

Take `COc1cccc(OCCOc2cccc(/C=N/n3cnnc3)c2)c1`: the Potency result is “inactive”.

Consider `O=S1(=O)CC(N2CCN(Cc3ccccc3F)CC2)CN1Cc1cn(Cc2cccc(C(F)(F)F)c2)nn1` (centres undefined), for which the Potency result was “inactive”.
